From PubChem BioAssay AID1159580 (chemical genetic matrix, 2015)
In all, about 5,500 compounds went through this assay and about 2,000 (36%) were called active. Roughly 18% stayed inconclusive and do not appear here. Rule as the data show it: active = normalized growth mostly below about 0.91 (no sharp cut-off); inconclusive = no clear call, values can overlap the other calls; inactive = mostly above about 0.92. This is one part of the list.

Assay: chemical genetic growth profiling, strain panel (AID 1159580);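 also: tested at 20 µM; growth read once vehicle control cultures reached saturation at 30 °C; 1 = growth at the plate median or of vehicle wells; lower values mean less growth of the strain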
Conditions: S. cerevisiae deletion strains, growth OD

Measured: normalized growth

Clc1ccc(Cn2c(CN3CCCC3)nc3ccccc32)cc1
inactive: locus YAL040C, strain CLN3, stronger effect = lower value 1.01 | locus YCL061C, strain MRC1 (second series), stronger effect = lower value 0.996 | locus YDR150W, strain NUM1, stronger effect = lower value 0.996 | locus YDR363W, strain ESC2, stronger effect = lower value 0.999 | locus YER002W, strain NOP16, stronger effect = lower value 1.01 | locus YNL128W, strain TEP1, stronger effect = lower value 1.04 | locus YNL175C, strain NOP13, stronger effect = lower value 1.02 | locus YNL197C, strain WHI3, stronger effect = lower value 1.04 | locus YNL224C, strain SQS1, stronger effect = lower value 1.02 | locus YNL322C, strain KRE1, stronger effect = lower value 0.989 | locus YOR083W, strain WHI5 (second series), stronger effect = lower value 1.02 | locus YPL055C, strain LGE1, stronger effect = lower value 0.932
